According to PubChem BioAssay AID504841 (National Center for Advancing Translational Sciences (NCATS), 2011):
“And” between values parts separate entries of the source, which are not always exact repeats. Equal entries are not always repeated. Screen size: about 1,100 compounds; about 160 (15%) were called active. Inconclusive results (about 36%) are left out. Calls follow the shape of the dose curve; as a rule, active = well fitted inhibition curve with a large enough effect; inconclusive = small, poorly fitted or top-dose-only effect; inactive = no such curve, though single readings can be large or run the other way. Not all results are given here.

Each compound was assayed against ATP-dependent DNA helicase Q1 (Homo sapiens) (UniProt P46063) (assay: Confirmation qHTS Assay for Inhibitors of RecQ-Like Dna Helicase 1 (RECQ1) - Round 2 Cherry Picks). Details: recombinant RECQ1 DNA unwinding, red fluorescence; series mostly up to 119 µM.
Text: Survival of cells and the faithful propagation of the genome depend on elaborate mechanisms of detecting and repairing DNA damage. Treatment of advanced cancer relies on radiation therapy or chemotherapy, which kill cancer cells by causing extensive DNA damage. It is often found, that cancer cells develop resistance to therapy through enhanced activity of DNA repair functions; this has led to an increased interest in developing drugs that interfere with DNA repair, which could sensitize cancer cells to conventional therapy. This validation qHTS assay pertains to human RECQ1, which is important in resolving abnormal DNA structures formed during replication or homologous recombination. Shutting down the expression of RECQ1 leads to chromosomal instability and higher radiation sensitivity in cultured cells. […] The validation assay was a fluorescence quenching based kinetic qHTS for RECQ1 Helicase DNA unwinding. The activity was measured as ATP-dependent separation of a 20-bp DNA duplex extended by 30-nt single-stranded tails (forked duplex). The forked DNA substrate was tagged with rhodamine fluorophore (carboxytetramethyl rhodamine, TAMRA) and BHQ-2 (Black Hole Quencher 2) dark quencher. Strand separation results in an increase in the fluorescence of TAMRA (excitation 525 nm, emission 598 nm). This substrate construct operates in a red-shifted region where very few compound library members have been noted to fluoresce (PubChem AIDs 593 and 594). An additional feature of the assay is the inclusion of 2.5 ug/ml poly (dIdC), to reduce interference by compounds such as DNA intercalators, a major source of false inhibitors. NIH Chemical Genomics Center [NCGC] NIH Molecular Libraries Probe Centers Network [MLPCN] MLPCN Grant: MH087284-01 Assay Submitter (PI): Opher Gileadi, Structural Genomics Consortium, University of Oxford
Three uL of reaction buffer (25 mM Tris-HCl (pH 8.0), 5 mM NaCl, 2 mM MgCl2, 1mM DTT, 0.01% Tween- 20, and 2.5 ug/ml poly(dI-dC), including enzyme (50 nM RECQ1T1), were dispensed into a 1536-well Greiner black assay plate via solenoid-valve based nanoliter dispensers. Compounds (23 nl each in columns 5-48) and control (23 nl each in column 2 as dose-response) were transferred via a Kalypsys pintool equipped with a 1536-pin array. The plates were incubated for 15 min at room temperature, and then 1 ul of substrates (200 nM DNA and 2 mM ATP, final concentrations) was added to start the reaction. The plate was transferred into a ViewLux high-throughput CCD imager where the reaction progress was measured in a discontinuous kinetic mode (two reads spaced 2 hours apart, with intermediate room temperature incubation of the covered assay plate) by using standard red-fluorescence optics (excitation filter 525 nm, emission filter 598 nm). Enzyme-free and vehicle (DMSO) controls were included for signal normalization.
Also: nearly all actives have a fitted effect of over 50% in size.
Potency is read from the fitted curve at half-maximal effect.

Sequence of ATP-dependent DNA helicase Q1 (Homo sapiens) (P46063 whole entry, looked up): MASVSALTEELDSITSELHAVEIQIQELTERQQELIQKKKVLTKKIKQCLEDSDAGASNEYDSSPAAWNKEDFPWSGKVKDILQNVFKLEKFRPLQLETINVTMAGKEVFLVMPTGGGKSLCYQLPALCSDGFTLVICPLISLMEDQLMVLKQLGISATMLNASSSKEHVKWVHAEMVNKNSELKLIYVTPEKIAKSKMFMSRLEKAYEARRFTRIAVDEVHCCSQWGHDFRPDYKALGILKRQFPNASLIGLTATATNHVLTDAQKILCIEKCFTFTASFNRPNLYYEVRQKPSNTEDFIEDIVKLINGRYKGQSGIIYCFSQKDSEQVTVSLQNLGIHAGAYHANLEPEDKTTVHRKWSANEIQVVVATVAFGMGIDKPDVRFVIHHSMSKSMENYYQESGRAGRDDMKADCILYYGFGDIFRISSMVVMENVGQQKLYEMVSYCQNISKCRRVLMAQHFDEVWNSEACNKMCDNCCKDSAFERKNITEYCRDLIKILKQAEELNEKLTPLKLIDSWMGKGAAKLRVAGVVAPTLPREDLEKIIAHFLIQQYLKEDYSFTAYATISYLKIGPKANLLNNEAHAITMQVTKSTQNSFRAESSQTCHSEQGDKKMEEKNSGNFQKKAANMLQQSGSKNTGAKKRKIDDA

Potency, active:
COc1c(O)cc2oc(-c3ccc(O)c(O)c3)cc(=O)c2c1O 4.47 µM and 2 µM
Oc1c(C=Nc2cccc3nsnc23)ccc2ccccc12 39.8 µM
COc1ccc2[nH]c3c(C)c4cc[n+](C)cc4c(C)c3c2c1 2.51 µM
CCc1ccc2nc3sc(C(=O)Nc4nnc(CC)s4)c(N)c3cc2c1 39.8 µM
CCN(CC)c1ccc2oc(=O)c(C)nc2c1 50.1 µM
CC(C)C1N=C2c3ccccc3N=C(SCC(=O)c3ccc(O)c(O)c3)N2C1=O (stereo not drawn) 3.16 µM

Potency, inactive:
CCC(c1nnnn1Cc1ccco1)N(Cc1cc2cc(OC)ccc2[nH]c1=O)C1CCCCC1 (stereo not drawn)
COc1cccc(NC(=S)C(C#N)=C2N(C)c3ccccc3N2C)c1
O=C(CSc1ccc(-c2ccco2)nn1)NCc1ccc2c(c1)OCO2
COc1ccc(Cl)cc1C(=O)NNC(=S)NC(=O)/C=C/c1ccco1
Oc1ccc(N=Cc2sc3ccccc3c2Cl)cc1
CCCCOC(=O)c1ccc(NC(c2ccc(C)cc2)P(=O)(OC)OC)cc1 (stereo not drawn)
COC(=O)Cc1cc(=O)n(-c2nc3ccccc3s2)[nH]1
Cc1cccc(-n2nc3c(c2NC(=O)c2ccc(Br)o2)CSC3)c1C
COc1cc(C(=O)NCc2nnc(SCC(=O)Nc3nc4ccc(C)cc4s3)o2)cc(OC)c1OC
COCCNC(=O)Nc1ccc2nc(-c3ccco3)c(-c3ccco3)nc2c1
CC(C)Cn1c(N)c(C(=O)NCc2cccs2)c2nc3ccccc3nc21
CN1C(=O)/C(=C/c2ccco2)SC1=Nc1cccc(C(=O)O)c1
CCc1cc(C(c2ccccc2OC)N2CCOCC2)c(NC(=O)c2ccccc2)s1 (stereo not drawn)
Cc1ccc(Cc2cnc(N)s2)o1
O=C(NCCCN1CCCCCC1)c1ccc(N2CCCC2=O)cc1
c1ccc2c(NC3C4CC5CC(C4)CC3C5)nc(N3CCOCC3)nc2c1 (stereo not drawn)
NC1=NC(=O)C(Cc2cccc(Cl)c2Cl)S1 (stereo not drawn)
CC(Oc1cccc(NC(=O)c2cccs2)c1)C(=O)c1ccccc1 (stereo not drawn)
CCC(C)Cn1c(O)cc2nn(-c3nc4ccccc4s3)c(=O)c-2c1C (stereo not drawn)
O=C1c2ccccc2C(=O)N1Cc1cc(-c2ccccc2Cl)no1
COc1ccc(OCC(=O)Nc2nnc(-c3ccco3)s2)cc1
COc1ccc(NC(=O)CSc2nc(NS(=O)(=O)c3ccc(C)cc3)cc(=O)[nH]2)cc1
COC(C(=O)Nc1ccc(S(=O)(=O)Nc2ccc(C)c(C)c2)cc1)c1ccccc1 (stereo not drawn)
O=C(NCCN1C(=O)S/C(=C\c2cccnc2)C1=O)c1ccc(S(=O)(=O)N2CCCC2)cc1
O=C(CN1CCN(c2ccc(O)cc2)CC1)Nc1cc(S(=O)(=O)N2CCOCC2)ccc1Cl
COc1ccc(/C(N)=N/OC(=O)CCCc2ccccc2)cc1
Cc1ccnc2nc(C(=O)Nc3nnc(-c4ccccc4)o3)nn12
